From PubChem
AmpC inh detg – qHTS Inhibitors of AmpC Beta-Lactamase (assay with detergent); AmpC hydrolysis of nitrocefin, absorbance 480 nm, 0.01% Triton; Potency, µM (highest dose often 114 µM), hits mostly inhibitors; 0.041% of 370,000 active; note: nearly all actives have a fitted effect of over 25% in size
Target sequence (P00811 whole entry, looked up): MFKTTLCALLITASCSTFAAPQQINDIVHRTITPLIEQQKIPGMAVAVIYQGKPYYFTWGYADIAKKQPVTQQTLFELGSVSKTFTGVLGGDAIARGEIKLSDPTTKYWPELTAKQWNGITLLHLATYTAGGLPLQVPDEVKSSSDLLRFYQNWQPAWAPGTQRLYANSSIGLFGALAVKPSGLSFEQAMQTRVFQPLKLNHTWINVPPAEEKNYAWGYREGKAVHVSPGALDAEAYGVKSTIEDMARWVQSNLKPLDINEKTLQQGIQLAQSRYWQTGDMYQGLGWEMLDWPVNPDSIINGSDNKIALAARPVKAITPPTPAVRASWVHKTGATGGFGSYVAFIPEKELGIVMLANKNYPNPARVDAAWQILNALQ
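AmpC (5.3 nM in the dispensed reagent) in 20 mM phosphate pH 7.0 with 0.01% (detergent screen) or 0.0001% Triton X-100 was preincubated with compounds for 15 min at room temperature. Nitrocefin was then added from an 800 uM solution, and hydrolysis was followed at 480 nm.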
AmpC inh no detg – qHTS Inhibitors of AmpC Beta-Lactamase (assay without detergent); AmpC nitrocefin hydrolysis, absorbance 480 nm, 0.0001% Triton; Potency, µM (doses to about 57.1 µM), hits mostly inhibitors; 0.52% of 330,000 active; AID 485341, 2010; note: nearly all actives have a fitted effect of over 20% in size
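AmpC (5.3 nM in the dispensed reagent) in 20 mM phosphate pH 7.0 with 0.01% (detergent screen) or 0.0001% Triton X-100 was preincubated with compounds for 15 min at room temperature. Nitrocefin was then added from an 800 uM solution, and hydrolysis was followed at 480 nm.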
Shiga inhibitor – A qHTS for Small Molecule Inhibitors of Shiga Toxin | Vero cells, Shiga toxin protein synthesis inhibition reporter | inhibition, % at 38.7 µM | 9.2% of 290,000 active; in the data active = inhibition mostly above about 28%, no sharp cut-off; inactive = mostly below about 43%
SARS PLP yeast – qHTS of Yeast-based Assay for SARS-CoV PLP; S. cerevisiae expressing SARS-CoV PLpro, growth rescue; Potency, µM (top dose mostly 32.9 µM), hits mostly activators; 0.19% of 330,000 active; calls by dose curve; note: nearly all actives have a fitted effect of over 55% in size
Cycloheximide cs – Cycloheximide Counterscreen for Small Molecule Inhibitors of Shiga Toxin; cell reporter, cycloheximide protein synthesis inhibition counterscreen; max response, %; 12% of 300,000 active; in the data active = max response mostly above about 13%, no sharp cut-off; inactive = mostly below about 14%; note: read at 38.3 µM for the half of the compounds with a filed dose
AMA1-RON2 inh – qHTS for Inhibitors of AMA1-RON; Towards Development of Antimalarial Drug Lead: Primary Screen | Plasmodium falciparum AMA1 (3D7) - RON2 peptide interaction | AlphaScreen AMA1-biotinylated RON2 peptide binding | Potency, µM (top dose mostly 58.2 µM), hits mostly inhibitors | 0.2% of 360,000 active | AID 720542, 2013; note: nearly all actives have a fitted effect of over 45% in size
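AMA1 (3D7) with his tag at 25 nM final met compounds first, then biotinylated RON2 peptide at 25 nM; detection used donor plus acceptor beads, 10 µg/mL apiece, read by AlphaScreen after 30 min at room temperature.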
Each line names hits and unclear results; the compound was inactive in the other large screens. The entries come from a sample that favours hits as a whole. Unless noted, calls come from the whole dose curve; as a rule, active = well fitted curve in the direction sought with a large enough effect; inconclusive = small, poorly fitted or top-dose-only effect, or another doubt; inactive = no such curve, though single readings can be large; an effect the other way counts as inactive or inconclusive.

N/C(=N\OC(=O)Cc1ccc(-c2ccccc2)cc1)c1cccc([N+](=O)[O-])c1	none
Cc1cc(NC(=O)CC2CCCC2)ccc1Br	Shiga inhibitor 62.5, Cycloheximide cs 26.3
Cc1ccccc1Cn1nnc2c(=O)[nH]c(C3CCN(C(=O)c4ccccc4)CC3)nc21	none (no result: AmpC inh no detg, Shiga inhibitor, SARS PLP yeast, Cycloheximide cs, AMA1-RON2 inh)
C=CCn1c(N)c(C(=O)Nc2ccccc2OC)sc1=S	none
COc1ccc2c(CN(C)Cc3ccccc3)cc(=O)oc2c1	none (no result: AmpC inh detg, AmpC inh no detg, Shiga inhibitor, SARS PLP yeast, Cycloheximide cs)
O=C(NNC(=O)c1cccc(C(F)(F)F)c1)c1ccncc1	none
Cc1ccc(S(=O)(=O)Nc2ccc(N=Nc3ccc(O)cc3)cc2)cc1	none
O=C(N/N=C/c1ccc2c(c1)OCO2)c1ccc(COc2cccc3cccnc23)cc1	AmpC inh detg inconclusive, Shiga inhibitor 81.9, Cycloheximide cs 35.7
O=C(O)CC/C(=C\c1ccc2c(c1)OCO2)c1nc2ccccc2s1	Cycloheximide cs 34
O=C(CCC(=O)N1CCSc2ccccc21)NCc1cccc(Cl)c1	SARS PLP yeast inconclusive
COC(=O)c1c(N2C(=O)[C@H]3[C@@H](C2=O)[C@]2(C(=O)Nc4c2ccc(C)c4C)N2CCC[C@@H]32)sc(C)c1C	none
Cn1cccc1CNC(=O)Nc1ccc(Cl)cc1	AmpC inh detg inconclusive, Shiga inhibitor 59, Cycloheximide cs 49
COc1cc2c(cc1NC(=O)c1cccnc1)CCCC2	Cycloheximide cs 20
COc1ccc(NC(=O)c2ccco2)cc1NC(=O)c1ccccc1F	none
C=CCSC1=NNC(c2ccc(C(C)(C)C)cc2)=NN1	Shiga inhibitor 79, Cycloheximide cs 32
Cc1ccc(CNC(=O)Cc2cccs2)cc1	none
c1ccc(CSc2ccc(-c3cccs3)nn2)cc1	Shiga inhibitor 40, Cycloheximide cs 31
CC1(C)CC(=O)C2=C(C1)Nc1ccccc1[S@]2=O	none
CN(c1ccccc1)S(=O)(=O)c1ccc(Cl)c(C(=O)Nc2nc3ccccc3[nH]2)c1	none
CCOc1ccc(NC(=O)c2ccc(N)cc2)cc1	Shiga inhibitor 25.3, Cycloheximide cs 12.4
CC(C)(C)C(=O)O/N=C(\N)c1ccc(-c2csnn2)cc1	Shiga inhibitor 78, Cycloheximide cs 45
Cc1nc2cc(NC(=O)c3cccc(S(C)(=O)=O)c3)ccc2o1	Cycloheximide cs 13
COc1ccc(/C=C2\SC(=Nc3ccccc3)NC2=O)cc1	none (no result: AMA1-RON2 inh)
Cn1nnnc1SCC(=O)c1ccco1	none
O=C(Nc1c2c(nn1-c1ccccc1)CS(=O)(=O)C2)c1ccccc1C(F)(F)F	none
CCOC(=O)N1CCN(C(=O)c2cc(COc3ccc(F)cc3F)on2)CC1	Shiga inhibitor 88, Cycloheximide cs 49
Oc1ccc(/C=N/Nc2ncnc3nc[nH]c23)cc1	Cycloheximide cs 35
CCN(CC(=O)Nc1ccc2c(c1)OCCO2)Cc1cc(=O)oc2c(C)c(C)ccc12	AmpC inh detg inconclusive, Cycloheximide cs 9.1
COc1cc([N+](=O)[O-])ccc1NC(=O)NCc1ccccn1	Cycloheximide cs 12
Cc1ccc(S(=O)(=O)Nc2ccc3c(c2)OCCO3)cc1C	Shiga inhibitor 92, Cycloheximide cs 63
COC(=O)CC(=O)CSc1nc2c(cc1C#N)CCC2	Shiga inhibitor 54.5, Cycloheximide cs 18.0
CC(=O)NC12CC3CC(C1)CC(C(=O)Nc1nc4ccc(F)cc4s1)(C3)C2	Shiga inhibitor 70.7, Cycloheximide cs 45.0
Cc1c(-c2ccc(Cl)cc2)oc(=O)c2c(N)n(-c3ccccc3)nc12	Cycloheximide cs 24
COC(=O)c1c(NC(=O)Cc2ccccc2)sc2c1CCN(C(C)C)C2	none
CCc1nnc(SCc2ccc(CSc3nnc(CC)n3N)cc2)n1N	none
Cc1cccc(CN2C(=O)N/C(=C/c3ccc(C)s3)C2=O)c1	Cycloheximide cs 23
CCOc1ccccc1/C=N/N1CCN(Cc2ccccc2)CC1	AmpC inh detg inconclusive
Nc1nc2c(-c3ccc(Br)cc3)nnn2c2ccccc12	Shiga inhibitor 96, Cycloheximide cs 49
COc1ccc(C(=O)CC(=O)C(=O)Nc2ccccc2C(F)(F)F)cc1	none
CCCCOC(=O)/C=C/c1ccc(OC(=O)OC)c(OC(=O)OC)c1	AmpC inh detg inconclusive
CCNC(=O)C/C(C)=N/NC(=O)C12CC3CC(CC(C3)C1)C2	Cycloheximide cs 20
COc1cccc(C2Nc3ccccc3C(=O)N2c2ccc(F)cc2)c1O (stereo not given)	Shiga inhibitor 79.2, Cycloheximide cs 59.4
O=C(c1ccccc1)c1ccc(N2CCOCC2)c(F)c1	Shiga inhibitor 131.4, Cycloheximide cs 20.5
O=C(Nc1ncc(Cc2cccc(Cl)c2)s1)C1=NCCN1	none
O=C(NCC1CC1)Nc1cccc(Cl)c1	Shiga inhibitor 85.7, Cycloheximide cs 24.6
CCOC(=O)c1cccc(NC(=O)/C=C/c2ccc3c(c2)OCO3)c1	AmpC inh detg inconclusive, Shiga inhibitor 45, Cycloheximide cs 31
CCc1nnc(NS(=O)(=O)c2ccc(NC(=O)c3cc(Cl)ccc3OC)cc2)s1	none
CCS(=O)CCSc1nc2ccccc2s1 (stereo not given)	Shiga inhibitor 121, Cycloheximide cs 32
O=C(OCC(=O)N1CCCc2ccccc21)c1ccccc1[N+](=O)[O-]	none (no result: Shiga inhibitor, Cycloheximide cs)
CC(C)c1ccccc1NC(=O)Nc1ccc2c(c1)OCO2	none
COc1ccc(C(=O)N2CCCC2(C)C(=O)O)cc1C(F)(F)F (stereo not given)	none (no result: AmpC inh detg, AmpC inh no detg, Shiga inhibitor, SARS PLP yeast, Cycloheximide cs)
O=C(/C=C/c1ccc2c(c1)OCO2)NCCSCc1ccc(Cl)cc1Cl	none
O=C1C(C=NCc2cccnc2)=C(O)c2ccccc21	AmpC inh detg inconclusive, Shiga inhibitor 100.7, Cycloheximide cs 71.6
O=C(NCc1ccco1)c1cc(-c2cccc(Cl)c2)on1	Shiga inhibitor 38, Cycloheximide cs 33
O=C(COc1ccc(F)cc1)N1CCC(c2ccccc2)C1 (stereo not given)	Shiga inhibitor 58, Cycloheximide cs 43
Cc1cccc(NCc2ccc([N+](=O)[O-])s2)c1	none
Cc1c(C(=O)NCc2ccc(F)cc2)sc2nc(-c3ccccc3)cn12	none (no result: AmpC inh no detg, Shiga inhibitor, SARS PLP yeast, Cycloheximide cs, AMA1-RON2 inh)
Cc1ccc(NC(=S)NC(=O)c2cncc(Br)c2)c(C)c1	none (no result: AmpC inh detg, AmpC inh no detg, Shiga inhibitor, SARS PLP yeast, Cycloheximide cs)
OCCNc1nc2ccccc2n1CC(O)c1ccccc1 (stereo not given)	none
Cc1csc2c(=O)sc(NC(=O)c3ccc(F)cc3)nc12	none
CC(=O)COC(=O)c1ccc2noc(-c3ccccc3)c2c1	Shiga inhibitor 59, Cycloheximide cs 14
O=C(NCc1ccc2c(c1)OCO2)c1cccc([N+](=O)[O-])c1	AmpC inh detg inconclusive
CC(=O)Nc1cccc(C(=O)NNC(=O)c2ccc(-n3cnnn3)cc2)c1	none (no result: AmpC inh detg, Shiga inhibitor, Cycloheximide cs)
Fc1ccc(Nc2cncc(-c3ccsc3)c2)cc1Cl	none (no result: AmpC inh detg, AmpC inh no detg, Shiga inhibitor, SARS PLP yeast, Cycloheximide cs)
